The whole screen tested about 360,000 compounds, of which about 460 (0.13%) were called active. The sample as a whole holds a higher share of actives than the screen did. Values without a mark were called inactive.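 How the source made its calls: active means inhibition above the mean inhibition of all tested compounds plus 3 SD (cut at about 73% in these data); inactive means the rest.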

Nuclear receptor subfamily 5 group A member 2 (Homo sapiens), sequence (O00482 whole entry, looked up): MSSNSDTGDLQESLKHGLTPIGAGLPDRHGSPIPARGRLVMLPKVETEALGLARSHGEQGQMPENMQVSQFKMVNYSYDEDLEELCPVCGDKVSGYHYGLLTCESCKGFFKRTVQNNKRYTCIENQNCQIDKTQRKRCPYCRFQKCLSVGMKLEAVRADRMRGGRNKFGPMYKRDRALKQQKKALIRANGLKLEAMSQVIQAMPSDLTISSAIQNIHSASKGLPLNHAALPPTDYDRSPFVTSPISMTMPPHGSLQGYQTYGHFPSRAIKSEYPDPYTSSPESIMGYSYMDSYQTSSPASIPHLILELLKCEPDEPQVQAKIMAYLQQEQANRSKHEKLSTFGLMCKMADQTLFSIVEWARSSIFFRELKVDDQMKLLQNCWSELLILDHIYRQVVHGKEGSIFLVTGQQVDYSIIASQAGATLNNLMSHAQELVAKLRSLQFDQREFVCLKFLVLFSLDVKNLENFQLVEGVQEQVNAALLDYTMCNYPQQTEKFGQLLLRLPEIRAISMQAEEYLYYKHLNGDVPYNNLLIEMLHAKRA

This experiment concerns the target Nuclear receptor subfamily 5 group A member 2 (Homo sapiens) (UniProt O00482). Nature of the experiment: reduction of NR5A2-driven StAR reporter activity – cell-based, luminescence, HEK293T, StAR-luciferase reporter, primary screen (AID 602396).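 Further: 0% = DMSO wells and 100% = reporter-only cells lacking LRH-1.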 Conditions: LRH-1 transfected, 24 h, at 3.6 µM, hits give high values.
As for `CC(C)c1ccc(NC(=O)C2CCCN(S(=O)(=O)c3cccnc3)C2)cc1` (centres undefined), the inhibition was -1.1%. For `O=C(NCCCn1ccnc1)C(=O)c1cn(CC(=O)N2CCCCCC2)c2ccccc12` the value was 9.94%. For the compound `CCC1=NN(C(=O)Cc2ccc([N+](=O)[O-])cc2)C(O)(c2ccc(Br)cc2)C1` (centres undefined), the inhibition is -7.24%. Take `Cn1cnc(S(=O)(=O)N2C[C@@H](O)COC[C@@H]3O[C@H](CC(=O)NC4CCC4)CC[C@H]32)c1`: the inhibition was -18.2%. As to `CCC(C)(C)NC(=O)C(c1cccn1C)N(Cc1ccc(C)cc1)C(=O)Cn1nnc2ccccc21` (centres undefined), the inhibition is 22.9%.

As to `O=C(O)C(NS(=O)(=O)c1cccc2nsnc12)c1ccccc1` (centres undefined), the inhibition was -4.31%. Take `Cc1cccc(C(=O)C(O)(c2ccccc2)C2CCCCC2=O)c1` (centres undefined): the inhibition was -15.3%. Turning to `Cc1cnc(C(=O)Oc2cccc(Cl)c2Cl)cn1`, the inhibition was 10.5%.

In the case of `C[n+]1cc(-c2ccccc2)oc1-c1ccccc1`, the inhibition is -30.6%.

Turning to `O=C(Nc1ccc2c(c1)OCCO2)C(c1ccc(F)cc1)N1CCCCC1` (centres undefined), the inhibition is 4.16%.

Consider `Cc1cccc(N2CCN(C(=O)c3cc4c(=O)[nH]c5ccccc5c4n3C)CC2)c1C`, for which the inhibition is 11.6%. For `O=C(NC1CCC(O)CC1)c1ccccc1OCc1ccc(F)cc1` (centres undefined) the value was 21.9%; for `COc1ccc(C)cc1NC(=O)CSc1cccc[n+]1[O-]`, -14.4%; for `COC1(C2=NCCN2)COc2ccccc2O1` (centres undefined), 15.1%. Take `CC1CC(c2ccccc2)n2nc(NC(=O)c3cccs3)nc2N1` (centres undefined): the inhibition is 5.57%. For `CN(C)CCCn1c(N)c(C#N)c2nc(C#N)c(C#N)nc21` the value was -20%; for `Cc1ccc(S(=O)(=O)N2C3C=CC(C3)C2C(=O)O)cc1` (centres undefined), -13.6%.

Regarding `CCc1cc(=O)oc2cc(C)cc(OC(C)C(=O)O)c12` (centres undefined), the inhibition is 6.8%.

For the compound `CCOC1CCCCC1NS(=O)(=O)c1ccc(Cl)cc1` (centres undefined), the inhibition is 5.98%.

`CCCNC(=O)C1(C)CCCN(C(=O)c2cccc(OC(C)=O)c2C)C1` (centres undefined): the inhibition is -0.02%. Consider `Cc1ccc(C)c(S(=O)(=O)Nc2cc(C)on2)c1`, for which the inhibition is 13.7%. Turning to `C[C@H](NC(=O)C1CCN(S(=O)(=O)c2ccccc2)CC1)C(=O)NCc1ccccc1`, the inhibition was -15.6%. The figure for `c1cc(-c2ccc3[nH]ccc3c2)n2ccnc2c1` is -8.26%; for `CC1CCCCC1NC(=O)CO/N=C/c1ccc(OC(F)F)cc1` (centres undefined) it is 6.95%; for `CSc1nnc(C2CCCN(CC(=O)Nc3ccccc3N3CCOCC3)C2)n1C(C)C` (centres undefined) it is -21.8%.

Take `O=C(NNC(=O)c1cnccc1C(F)(F)F)c1ccc(Cl)cc1`: the inhibition is -7.32%. On to `Cc1ccc(-n2c(=O)cc(N3CCN(Cc4ccccc4)CC3)[nH]c2=O)cc1`, for which the inhibition is 8.9%. For `CCn1nc(C)cc1C(=O)N1CCCC(C(=O)c2cccc(OC)c2)C1` (centres undefined) the value was 6.22%. Take `O=C(Nc1ccc([N+](=O)[O-])cc1)C1(c2ccccc2)CCOCC1`: the inhibition is -9.79%.

With `O=S(=O)(c1ccc(F)cc1)N1CCN(Cc2ccccc2C(F)(F)F)CC1`, the inhibition was 10.2%. The figure for `CCc1ccccc1N1CN(Cc2ccco2)CNC1=S` is -20.8%; for `CN(C)S(=O)(=O)c1ccc(N2CCCC2)c(C(=O)Nc2cccc(F)c2)c1` it is 8.36%. As to `COC(=O)C(C(=O)Nc1cccc(Cl)c1C)C1CCCC1` (centres undefined), the inhibition was 1.94%.

Regarding `Cc1c(Cl)cnc(NC(=O)COC(=O)C2CCCC2)c1Cl`, the inhibition is 1.2%. For `Cc1ccccc1/[N+]([O-])=C/c1ccncc1`, the inhibition is 13%. Turning to `CCS(=O)(=O)Nc1cc(C(=O)OC)ccc1C(=O)OC`, the inhibition was 7.66%. `Cc1noc(C)c1NC(=O)Nc1cccc2c1O[C@H](CN(C)S(=O)(=O)c1c(C)noc1C)[C@@H](C)CN([C@H](C)CO)C2=O`: the inhibition is -28.3%. The figure for `CCOC(=O)C(C)Oc1cccc2c(=O)n(CC(=O)NCCc3ccc(OC)c(OC)c3)ccc12` (centres undefined) is 3.91%. As for `Cc1ccc(CNC(=O)C2CCCN(S(C)(=O)=O)C2)cc1` (centres undefined), the inhibition was 14.4%.

As for `CCOc1ccc(N2CC(C(=O)N/N=C/c3sccc3C)CC2=O)cc1` (centres undefined), the inhibition was 3.97%.

As for `CCc1c(O)cc2n(c1=O)-c1ccccc1C2(C)C`, the inhibition is 6.01%. On to `Cc1ccc(S(=O)(=O)N2CC[C@H]3[C@@H](C2)C(=O)C[C@@H](c2ccccc2)N3S(=O)(=O)c2ccc(C)cc2)cc1`, for which the inhibition is -11.8%.

With `CC1(C)C(=O)C2(CCCCC2)C(=O)OC1c1cccs1` (centres undefined), the inhibition is 5.23%. Turning to `CCN(C(=O)COC(=O)CCC(=O)c1cccs1)C1CCCCC1`, the inhibition is 4.1%. For `CC(=O)NS(=O)(=O)c1ccc2c(c1)Cc1cc(S(=O)(=O)NC(C)=O)ccc1-2` the value was 9.84%; for `CCCCCN(C(=O)NC(=O)Nc1cccc(C)c1C)S(C)(=O)=O`, -7.26%.

Regarding `O=C(NC(Nc1nc2ccc([N+](=O)[O-])cc2s1)(C(F)(F)F)C(F)(F)F)c1ccccc1`, the inhibition is 97.9% (active). The figure for `Nc1ccc(OCC(O)C[n+]2ccc(CCS(=O)(=O)[O-])cc2)cc1` (centres undefined) is -10.5%; for `CCCCCCCC[n+]1cccc(C(=O)N2c3c(nc(N)[nH]c3=O)NC(C)C2C)c1` (centres undefined) it is 4.18%.

Regarding `Cn1c(=O)c2c(nc(OCc3cccnc3)n2Cc2ccccc2)n(C)c1=O`, the inhibition was -21.8%.

On to `CCCCN(C=O)c1c(CC)nc2c(OCCC3CCCCC3)cccn12`, for which the inhibition was -7.2%. With `COc1ccc(OC)c(CCNC(=O)c2nn(C)c3c2CS(=O)(=O)c2ccccc2-3)c1`, the inhibition was 7.08%. For `COc1ccc(NC(=O)/C(Cl)=C(/Cl)S(=O)Cc2ccc(C)cc2)cn1` (centres undefined) the value was 87.2% (active); for `COC(=O)c1ccc(CSc2ccc(S(=O)(=O)N3CCCCC3)cn2)cc1`, 0.83%. The figure for `Cc1cc(Nc2ccc(C)c(C)c2)n2ncnc2n1` is 18.7%; for `CCc1nc2c(OCc3ccc(F)c(F)c3)cccn2c1N(C)C(=O)c1ccco1` it is -12.9%; for `Cc1ccc(CC2CC(=O)N(c3cc(C)ccc3C)C2=O)cc1` (centres undefined) it is 5.12%.

As for `C=CCc1cc(S(=O)(=O)c2ccc(O)c(CC=C)c2)ccc1O`, the inhibition was 11.4%. For `CCNS(=O)(=O)c1ccc(CCC(=O)N2CCN(c3cc(Cl)ccc3C)CC2)cc1`, the inhibition was -4.58%.

`Cc1ccc(/C=C/C(=O)OCC(=O)Nc2cccnc2Cl)cc1`: the inhibition is -17.1%. Regarding `Cn1c(N)c(C(=O)COC(=O)COc2ccc(Cl)cc2)c(=O)n(C)c1=O`, the inhibition was 4.34%.

`COc1ccc(SC[C@H](Cc2ccccc2)N2CCN(CCc3ccccc3)CCC2=O)cc1`: the inhibition was -6.85%. For the compound `Cc1nc(COc2cc3oc(=O)cc(C)c3cc2Cl)cs1`, the inhibition is -10.4%.

On to `CCOc1ccc(Br)cc1S(=O)(=O)Nc1cccc(S(=O)(=O)N(CC)CC)c1`, for which the inhibition is -37.2%. Regarding `COC(=O)c1cn(C)c2ccc(S(=O)(=O)N3CC(C)CC(C)C3)cc2c1=O` (centres undefined), the inhibition is -9.25%. On to `COCCn1c(C)cc(C(=O)COC(=O)CNC(=O)c2ccco2)c1C`, for which the inhibition was 5.6%. On to `CC[C@@H]1CC2=C(C(=O)OC(C)(C)O2)[C@@H](CC)O1`, for which the inhibition is 13.2%.

With `Cc1ccc(CNC(=O)C2CCCN2S(=O)(=O)c2ccc3c(c2)C(C)(C)C(=O)N3C)cc1` (centres undefined), the inhibition was 4.35%. On to `CCN(CC)C(=O)C1=C(C)N(Cc2ccccc2)C(=O)C(CC(=O)NC(c2ccccc2)c2ccccc2)C1` (centres undefined), for which the inhibition was -17.2%.

For the origin of these results see PubChem BioAssay AID602396 (The Scripps Research Institute Molecular Screening Center, 2012).
